Results as given in PubChem BioAssay AID1159580 (chemical genetic matrix, 2015).
Out of some 5,500 compounds screened, about 2,000 (36%) were called active. Roughly 18% stayed inconclusive and do not appear here. No stated cut-off is given here; in the data, active means normalized growth mostly below about 0.91 (no sharp cut-off); inconclusive means no clear call, values can overlap the other calls; inactive means mostly above about 0.92. This is one part of the list.

Assay: chemical genetic growth profiling, strain panel (AID 1159580);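 further: tested at 20 µM; growth read once vehicle control cultures reached saturation at 30 °C; 1 = growth at the plate median or of vehicle wells; lower values mean less growth of the strain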
Conditions: S. cerevisiae deletion strains, growth OD
[1] = locus YAL013W, strain DEP1, hits give low values
[2] = locus YAL040C, strain CLN3, hits give low values
[3] = locus YCL061C, strain MRC1 (second series), hits give low values
[4] = locus YDR363W, strain ESC2, hits give low values
[5] = locus YER002W, strain NOP16, hits give low values
[6] = locus YNL175C, strain NOP13, hits give low values
[7] = locus YNL197C, strain WHI3, hits give low values
[8] = locus YNL224C, strain SQS1, hits give low values
[9] = locus YOR083W, strain WHI5 (second series), hits give low values
[10] = locus YPL241C, strain CIN2, hits give low values

Measured: normalized growth

N=C(N)c1ccc(OCCCCCOc2ccc(C(=N)N)cc2)cc1 (tested in a mixture with another compound)
inactive: [1] 0.943 | [2] 0.944 | [3] 0.981 | locus YDR150W, strain NUM1, hits give low values 0.963 | [4] 0.961 | [5] 0.95 | locus YMR263W, strain SAP30, hits give low values 0.983 | [6] 0.962 | [7] 0.943 | [8] 0.946 | [9] 0.944 | locus YPL055C, strain LGE1, hits give low values 0.912 | [10] 0.95

N=C(N)c1ccc(N)cc1
inactive: [1] 1.01 | [2] 0.975 | [3] 0.998 | [4] 0.981 | [5] 0.997 | locus YGR229C, strain SMI1, hits give low values 1.01 | locus YMR307W, strain GAS1, hits give low values 1 | locus YNL128W, strain TEP1, hits give low values 0.978 | locus YNL153C, strain GIM3, hits give low values 1 | [6] 1.01 | [7] 0.994 | [8] 0.968 | [9] 0.981 | [10] 1
